Laboratory results as given in PubChem BioAssay (NCATS).
Inconclusive results are not listed. Calls of active or inactive are those of the source. Calls come from the whole dose curve; as a rule, active = well fitted curve in the direction sought with a large enough effect; inconclusive = small, poorly fitted or top-dose-only effect, or another doubt; inactive = no such curve, though single readings can be large; an effect the other way counts as inactive or inconclusive.

Experiments:
KB-3-1 = test: Cytotoxic Profiling of Annotated Libraries Using Quantitative High-Throughput Screening (AID 1296008); conditions: Five cell lines viability, CellTiter-Glo ATP luminescence, 48-72 h; max response: hits give low values; note: nearly all actives have a fitted effect of over 60% in size; for max response: % is set by controls: 0 for no effect and ±100 for the full control effect
How it was run: (§1)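 Cytotoxicity was measured as CellTiter-Glo ATP luminescence, read after 10 min at room temperature. Compound treatment of the cells lasted 48 or 72 hr at 37 degrees Celsius in a qHTS format.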

NIH3T3 [1] = test: as above; conditions: Five cell lines viability, CellTiter-Glo ATP luminescence, 48-72 h; max response: hits give low values
How it was run: as §1

HACAT = test: qHTS assay to identify novel small-molecules to repurpose for Merkel cell carcinoma treatment (AID 1296009); conditions: MCC and control cell lines, CellTiter-Glo viability, 72 h; at 44.8 µM (top of the series) unless noted; note: nearly all actives have a fitted effect of over 60% in size
How it was run: (§2)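 After compound transfer in DMSO, plates were kept 72 hr at 37 degree celsius. Luminescent ATP signal from CellTiter-Glo served as viability measure, normalized against DMSO and no-cell controls.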

HEK293T [2] = test: as above; conditions: MCC and control cell lines, CellTiter-Glo viability, 72 h; series mostly up to 44.8 µM
How it was run: as §2

C33A = test: Primary qHTS to identify gynecologic anti-cancer compounds using libraries of approved drugs and bioactive compounds (AID 1345084); conditions: Gynecologic cancer cell panel viability, ATPlite luminescence, 48 h; series mostly up to 57.5 µM; note: % is set by controls: 0 for no effect and ±100 for the full control effect; nearly all actives have a fitted effect of over 55% in size
How it was run: (§3)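 Five-concentration response, 48 h; readout is ATP-driven luciferase luminescence.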

CAOV3 = test: as above; conditions: Gynecologic cancer cell panel viability, ATPlite luminescence, 48 h; series mostly up to 57.5 µM
How it was run: as §3

CASKI = test: as above; conditions: Gynecologic cancer cell panel viability, ATPlite luminescence, 48 h; series mostly up to 57.5 µM
How it was run: as §3

Es-2 = test: as above; conditions: Gynecologic cancer cell panel viability, ATPlite luminescence, 48 h; series mostly up to 57.5 µM
How it was run: as §3

HeLa = test: as above; conditions: Gynecologic cancer cell panel viability, ATPlite luminescence, 48 h; series mostly up to 57.5 µM
How it was run: as §3

Hek293T [3] = test: as above; conditions: Gynecologic cancer cell panel viability, ATPlite luminescence, 48 h, control line for the selectivity index; series mostly up to 57.5 µM
How it was run: as §3

JEG-3 = test: as above; conditions: Gynecologic cancer cell panel viability, ATPlite luminescence, 48 h; series mostly up to 57.5 µM
How it was run: as §3

OV90 = test: as above; conditions: Gynecologic cancer cell panel viability, ATPlite luminescence, 48 h; series mostly up to 57.5 µM
How it was run: as §3

PA-1 = test: as above; conditions: Gynecologic cancer cell panel viability, ATPlite luminescence, 48 h; series mostly up to 57.5 µM
How it was run: as §3

NIH3T3 [4] = test: qHTS assay to identify novel small-molecules to repurpose for Merkel cell carcinoma treatment (AID 1296009); conditions: MCC and control cell lines, CellTiter-Glo viability, 72 h; at 44.8 µM (top of the series) unless noted; note: nearly all actives have a fitted effect of over 60% in size
How it was run: as §2

CC[C@H]1OC(=O)[C@H](C)[C@@H](OC2C[C@@](C)(OC)[C@@H](O)[C@H](C)O2)[C@H](C)[C@@H](OC2O[C@H](C)C[C@H](NC)[C@H]2O)[C@](C)(O)C[C@@H](C)CN(C)[C@H](C)[C@@H](O)[C@]1(C)O (stereo partly specified)
inactive: max response (KB-3-1) -2.3% | max response (NIH3T3 [1]) -0.0862% | outcome (HACAT) | Potency (HEK293T [2]) | Potency (C33A) | Potency (CAOV3) | Potency (CASKI) | Potency (Es-2) | Potency (HeLa) | Potency (Hek293T [3]) | Potency (JEG-3) | Potency (OV90) | Potency (PA-1)

CCOc1nc2cccc(C(=O)O)c2n1Cc1ccc(-c2ccccc2-c2noc(=O)[nH]2)cc1
inactive: outcome (KB-3-1) | max response (NIH3T3 [1]) -8.35% | outcome (HACAT) | Potency (HEK293T [2]) | Potency (C33A) | Potency (CAOV3) | Potency (CASKI) | Potency (Es-2) | Potency (HeLa) | Potency (Hek293T [3]) | Potency (JEG-3) | Potency (OV90) | Potency (PA-1)

CCOC(=O)[C@H](CCc1ccccc1)CC1(C(=O)N[C@H]2CCc3ccccc3N(CC(=O)O)C2=O)CCCC1
inactive: max response (KB-3-1) -2.38% | max response (NIH3T3 [1]) 3.76% | outcome (HACAT) | Potency (HEK293T [2]) | Potency (C33A) | Potency (CAOV3) | Potency (CASKI) | Potency (Es-2) | Potency (HeLa) | Potency (Hek293T [3]) | Potency (JEG-3) | Potency (OV90) | Potency (PA-1)

C=C[C@@]1(C)CC(=O)C2[C@](C)(O1)[C@@H](OC(C)=O)[C@@H](O)[C@H]1C(C)(C)CCC[C@]21C (stereo partly specified)
inactive: max response (KB-3-1) 7.42% | outcome (NIH3T3 [1]) | outcome (HACAT) inactive [at 9.27 µM] | outcome (HEK293T [2]) inactive [at 9.27 µM] | outcome (NIH3T3 [4]) inactive [at 9.27 µM] | activity change, negative = cytotoxicity (C33A) 11.6% [at 11.6 µM] | activity change, negative = cytotoxicity (CASKI) -3.47% [at 11.6 µM] | activity change, negative = cytotoxicity (Es-2) 1.29% [at 11.6 µM] | activity change, negative = cytotoxicity (HeLa) 4.53% [at 11.6 µM] | activity change, negative = cytotoxicity (Hek293T [3]) -0.239% [at 11.6 µM] | activity change, negative = cytotoxicity (JEG-3) 7.71% [at 11.6 µM] | activity change, negative = cytotoxicity (PA-1) 5.09% [at 11.6 µM]

C=CC(C)(C)O[C@@H]1O[C@H](CO[C@@H]2OC[C@](O)(CO)[C@H]2O)[C@@H](O)[C@H](O)[C@H]1O
inactive: outcome (KB-3-1) | outcome (NIH3T3 [1]) | outcome (HACAT) | Potency (HEK293T [2]) | outcome (NIH3T3 [4]) | Potency (C33A) | Potency (CASKI) | Potency (Es-2) | Potency (HeLa) | Potency (Hek293T [3]) | Potency (JEG-3) | Potency (OV90) | Potency (PA-1)

CC/C=C\C[C@H]1C(=O)C=C[C@@H]1CCCCCCCC(=O)O
inactive: max response (KB-3-1) -3.68% | outcome (NIH3T3 [1]) | outcome (HACAT) | Potency (HEK293T [2]) | outcome (NIH3T3 [4]) | Potency (C33A) | Potency (CAOV3) | Potency (CASKI) | Potency (Es-2) | Potency (HeLa) | Potency (Hek293T [3]) | Potency (JEG-3) | Potency (OV90) | Potency (PA-1)

C=C1CC[C@H]2[C@@](C)(CCC(O)[C@@]2(C)CO)[C@@H]1C/C=C(/C(=O)O)C(O)CO (stereo partly specified)
inactive: max response (KB-3-1) 7.71% | outcome (NIH3T3 [1]) | outcome (HACAT) | Potency (HEK293T [2]) | outcome (NIH3T3 [4]) | Potency (C33A) | Potency (CAOV3) | Potency (Es-2) | Potency (HeLa) | Potency (Hek293T [3]) | Potency (JEG-3) | Potency (OV90) | Potency (PA-1)

COC1(CC(C)C)NC(=O)C(O)(Cc2ccccc2)NC1=O (stereo unspecified)
inactive: max response (KB-3-1) -4.71% | outcome (NIH3T3 [1]) | outcome (HACAT) | Potency (HEK293T [2]) | outcome (NIH3T3 [4]) | Potency (C33A) | Potency (CASKI) | Potency (Es-2) | Potency (HeLa) | Potency (Hek293T [3]) | Potency (JEG-3) | Potency (OV90) | Potency (PA-1)

CC1(C)OC(=O)C(OCC2CC2)=C1c1ccc(S(C)(=O)=O)cc1
inactive: outcome (KB-3-1) | outcome (NIH3T3 [1]) | outcome (HACAT) | Potency (HEK293T [2]) | outcome (NIH3T3 [4]) | Potency (C33A) | Potency (CAOV3) | Potency (CASKI) | Potency (Es-2) | Potency (HeLa) | Potency (Hek293T [3]) | Potency (JEG-3) | Potency (OV90) | Potency (PA-1)

OCCc1ccc(O[C@@H]2O[C@H](CO)[C@@H](O)[C@H](O)[C@H]2O)c(O)c1
inactive: outcome (KB-3-1) | max response (NIH3T3 [1]) -4.15% | outcome (HACAT) | Potency (HEK293T [2]) | Potency (C33A) | Potency (CAOV3) | Potency (CASKI) | Potency (Es-2) | Potency (HeLa) | Potency (Hek293T [3]) | Potency (JEG-3) | Potency (OV90) | Potency (PA-1)

C[C@H]1CN(C[C@H](Cc2ccccc2)C(=O)NCC(=O)O)CC[C@@]1(C)c1cccc(O)c1
inactive: outcome (KB-3-1) | outcome (NIH3T3 [1]) | outcome (HACAT) | Potency (HEK293T [2]) | outcome (NIH3T3 [4]) | Potency (C33A) | Potency (CAOV3) | Potency (CASKI) | Potency (Es-2) | Potency (HeLa) | Potency (Hek293T [3]) | Potency (JEG-3) | Potency (OV90) | Potency (PA-1)

O=C1Nc2ccc(O)cc2O[C@H]1O[C@@H]1O[C@H](CO)[C@@H](O)[C@H](O)[C@H]1O
inactive: outcome (KB-3-1) | outcome (NIH3T3 [1]) | outcome (HACAT) | Potency (HEK293T [2]) | outcome (NIH3T3 [4]) | Potency (C33A) | Potency (CAOV3) | Potency (CASKI) | Potency (Es-2) | Potency (HeLa) | Potency (Hek293T [3]) | Potency (JEG-3) | Potency (OV90) | Potency (PA-1)

CC1(C)C[C@H]2C3=CCC4[C@@]5(C)CC[C@H](O[C@H]6O[C@H](C(=O)O)[C@@H](O)[C@H](O)[C@H]6O[C@H]6O[C@H](CO)[C@@H](O)[C@H](O)[C@H]6O[C@@H]6O[C@H](CO)[C@@H](O)[C@H](O)[C@H]6O)[C@](C)(CO)C5CC[C@@]4(C)[C@]3(C)CC[C@@]2(C)[C@H](O[C@@H]2OC[C@H](O)[C@H](OC3O[C@H](CO)[C@@H](O)[C@H](O)[C@H]3O)[C@H]2O)[C@@H]1O (stereo partly specified)
inactive: max response (KB-3-1) 9.85% | max response (NIH3T3 [1]) 4.34% | outcome (HACAT) inactive [at 9.27 µM] | outcome (HEK293T [2]) inactive [at 9.27 µM] | activity change, negative = cytotoxicity (C33A) 3.46% [at 6.55 µM] | activity change, negative = cytotoxicity (CAOV3) 18.6% [at 6.55 µM] | activity change, negative = cytotoxicity (CASKI) -2.3% [at 6.55 µM] | activity change, negative = cytotoxicity (Es-2) 0.0485% [at 6.55 µM] | activity change, negative = cytotoxicity (HeLa) 2.32% [at 6.55 µM] | activity change, negative = cytotoxicity (Hek293T [3]) -1.35% [at 6.55 µM] | activity change, negative = cytotoxicity (JEG-3) 2.5% [at 6.55 µM] | activity change, negative = cytotoxicity (OV90) -1.3% [at 6.55 µM]
